# Where “and” joins values, the source holds several entries; their conditions need not be identical. Equal entries are not always repeated. Where two headings read alike, the source gives them in different places.
# Assays:
# MAP4K3 = settings: concentration: 1 μM, replicates: in singlicate, n = 1
# MAP4K4 = settings: concentration: 1 μM, replicates: in singlicate, n = 1
# MAP4K5 = settings: concentration: 1 μM, replicates: in singlicate, n = 1
# MAPKAPK2 = settings: concentration: 1 μM, replicates: in singlicate, n = 1
# MAPKAPK5 = settings: concentration: 1 μM, replicates: in singlicate; n = 1
# MARK1 = settings: concentration: 1 μM, replicates: in singlicate, n = 1
# MARK2 = settings: concentration: 1 μM, replicates: in singlicate, n = 1
# MARK3 = settings: concentration: 1 μM, replicates: in singlicate, n = 1
# MARK4 = settings: concentration: 1 μM, replicates: in singlicate, n = 1
# MAST1 = settings: concentration: 1 μM, replicates: in singlicate, n = 1
# MEK1 = test system: T1, MEK1; settings: concentration: 1 μM, replicates: in singlicate, n = 1
# T1 construct: gene MAP2K1
# MEK2 = test system: T2, MEK2; settings: concentration: 1 μM, replicates: in singlicate, n = 1
# T2 construct: gene MAP2K2
# MEK3 = test system: T3, MEK3; settings: concentration: 1 μM, replicates: in singlicate, n = 1
# T3 construct: gene MAP2K3
# MEK4 = test system: T4, MEK4; settings: concentration: 1 μM, replicates: in singlicate, n = 1
# T4 construct: gene MAP2K4
# MEK5 = test system: T5, MEK5; settings: concentration: 1 μM, replicates: in singlicate, n = 1
# T5 construct: gene MAP2K5
# MEK6 = test system: T6, MEK6; settings: concentration: 1 μM, replicates: in singlicate, n = 1
# T6 construct: gene MAP2K6
# MELK = settings: concentration: 1 μM, replicates: in singlicate, n = 1
# MERTK = settings: concentration: 1 μM, replicates: in singlicate, n = 1
# MET = settings: concentration: 1 μM, replicates: in singlicate, n = 1
# MINK = test system: T7, MINK; settings: concentration: 1 μM, replicates: in singlicate, n = 1
# T7 construct: gene MINK1
# 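Note: KINOMEscan kinase panel screen.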
smiles,measurement,setting,value
CC(=O)Nc1ccc(COc2ccc(Nc3ccnc4cc(-c5ccccn5)ccc34)cc2)cc1.Cl [GW440148],%Inh,MAP4K3,0%
same,%Inh,MAP4K4,0%
same,%Inh,MAP4K5,0%
same,%Inh,MAPKAPK2,0%
same,%Inh,MAPKAPK5,2%
same,%Inh,MARK1,0%
same,%Inh,MARK2,0%
same,%Inh,MARK3,8%
same,%Inh,MARK4,0%
same,%Inh,MAST1,16%
same,%Inh,MEK1,51%
same,%Inh,MEK2,70%
same,%Inh,MEK3,0%
same,%Inh,MEK4,0%
same,%Inh,MEK5,99.5%
same,%Inh,MEK6,18%
same,%Inh,MELK,5%
same,%Inh,MERTK,11%
same,%Inh,MET,5%
same,%Inh,MINK,11%
CC(C)(CN)c1nc(-c2ccc(Cl)c(O)c2)c(-c2ccncc2)[nH]1.O=C(O)C(F)(F)F [SB-477794],%Inh,MAP4K3,0%
same,%Inh,MAP4K4; 1 µM,81% and 83%
same,%Inh,MAP4K5; 1 µM,17% and 26%
same,%Inh,MAPKAPK2; 1 µM,13% and 0%
same,%Inh,MAPKAPK5,0%
same,%Inh,MARK1; 1 µM,0% and 4%
same,%Inh,MARK2; 1 µM,0% and 22%
same,%Inh,MARK3; 1 µM,0% and 6%
same,%Inh,MARK4; 1 µM,0% and 13%
same,%Inh,MAST1; 1 µM,0% and 45%
same,%Inh,MEK1; 1 µM,14% and 2%
same,%Inh,MEK2,20%
same,%Inh,MEK3,0%
same,%Inh,MEK4; 1 µM,0% and 8%
same,%Inh,MEK5,99.5%
same,%Inh,MEK6; 1 µM,0% and 100%
same,%Inh,MELK; 1 µM,25% and 51%
same,%Inh,MERTK; 1 µM,32% and 45%
same,%Inh,MET; 1 µM,0% and 12%
same,%Inh,MINK; 1 µM,91.7% and 93.9%
NCCNS(=O)(=O)c1ccc(-c2ccnc3[nH]ccc23)cc1 [GSK977617],%Inh,MAP4K3; 1 µM,20% and 0%
same,%Inh,MAP4K4; 1 µM,43% and 25%
same,%Inh,MAP4K5; 1 µM,8% and 0%
same,%Inh,MAPKAPK2,0%
same,%Inh,MAPKAPK5,0%
same,%Inh,MARK1; 1 µM,18% and 0%
same,%Inh,MARK2; 1 µM,53% and 40%
same,%Inh,MARK3; 1 µM,25% and 4%
same,%Inh,MARK4; 1 µM,36% and 12%
same,%Inh,MAST1,0%
same,%Inh,MEK1; 1 µM,24% and 17%
same,%Inh,MEK2; 1 µM,52% and 48%
same,%Inh,MEK3; 1 µM,46% and 21%
same,%Inh,MEK4; 1 µM,42% and 23%
same,%Inh,MEK5; 1 µM,88% and 70%
same,%Inh,MEK6; 1 µM,18% and 11%
same,%Inh,MELK; 1 µM,99.2% and 95.2%
same,%Inh,MERTK; 1 µM,73% and 57%
same,%Inh,MET; 1 µM,20% and 0%
same,%Inh,MINK; 1 µM,48% and 34%
O=C(NOCC1CC1)c1ccc(F)c(F)c1Nc1ccc(I)cc1Cl,%Inh,MAP4K3,0%
same,%Inh,MAP4K4,0%
same,%Inh,MAP4K5,0%
same,%Inh,MAPKAPK2,0%
same,%Inh,MAPKAPK5,0%
same,%Inh,MARK1,0%
same,%Inh,MARK2,6%
same,%Inh,MARK3,0%
same,%Inh,MARK4,0%
same,%Inh,MAST1,0%
same,%Inh,MEK1,64%
same,%Inh,MEK2,47%
same,%Inh,MEK3,0%
same,%Inh,MEK4,0%
same,%Inh,MEK5,0%
same,%Inh,MEK6,0%
same,%Inh,MELK,0%
same,%Inh,MERTK,0%
same,%Inh,MET,0%
same,%Inh,MINK,0%
O=C(c1ccc(-c2cc(-c3c[nH]nc3-c3ccccn3)ccn2)cc1)N1CCOCC1 [GW812171],%Inh,MAP4K3,0%
same,%Inh,MAP4K4,0%
same,%Inh,MAP4K5,0%
same,%Inh,MAPKAPK2,0%
same,%Inh,MAPKAPK5,0%
same,%Inh,MARK1,5%
same,%Inh,MARK2,21%
same,%Inh,MARK3,17%
same,%Inh,MARK4,11%
same,%Inh,MAST1,18%
same,%Inh,MEK1,31%
same,%Inh,MEK2,46%
same,%Inh,MEK3,38%
same,%Inh,MEK4,14%
same,%Inh,MEK5,42%
same,%Inh,MEK6,14%
same,%Inh,MELK,0%
same,%Inh,MERTK,12%
same,%Inh,MET,0%
same,%Inh,MINK,40%
